This note sets out measurements from PubChem BioAssay (NCI).

This is part of a sample that, as a whole, favours compounds with a hit. Of some 83,000 tested, about 20% had one in any assay.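 Treatment: one concentration, 48 hours, 96-well format. Scoring: percent growth, with anything below 10 considered active.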 A number with no mark means an inactive call.

For this assay, the system named is NCI-H23 lung. The experiment in a line: NCI-60 one-dose screen, 48 h (100 = growth as untreated, 0 = no growth, -100 = all killed). To be noted: 10 µM unless noted.
With `OC(c1ccccc1)c1nnc(SCc2ccccc2)n1Cc1ccccc1` (stereo not given), the growth was 98.2%.
Then `COc1ccc(/C=C2\SC(=Nc3ccccc3)NC2=O)cc1`, with 21.6%; and `COc1ccc(-n2c(C(O)c3ccccc3)nn(CN3CCOCC3)c2=S)cc1` (stereo not given), with 99.4%; and `CN(O)c1nc(N(C)O)nc(N2CCOCC2)n1`, with 66%.
Regarding `O=C(NC(=S)Nc1cccc(NC(=S)NC(=O)c2ccccc2)c1)c1ccccc1`, the growth was 69.1%.
For `Cn1c2c(c(=O)[nH]c1=O)NC1=C(C(=O)c3ccccc31)C1(C=C(O)c3ccccc31)N2` (stereo not given), the growth was 109%.
On to `Nc1nc(Nc2cccc(F)c2)nc2ccccc12`, for which the growth was 38.7%.
Then `COc1cc(OC)cc(N2C(=O)N(Cc3ccc(C(C)(C)C)cc3)c3ccccc3S2(=O)=O)c1`, with 82.8%.
For the molecule `CC/C=C\C[C@H](O)C/C=C1/C(=O)C=C[C@@H]1C/C=C\CCCC(=O)OCCS(=O)(=O)c1ccccc1`, the growth is 59%.
Regarding `COc1ccc(C2Nc3ncnc(N)c3N=C3c4ccccc4C(=O)C32)cc1` (stereo not given), the growth is 101%.
In the case of `O=CCCCC(O)C=O` (stereo not given), the growth was 96.3%.
With `COC(=O)/C(=C\c1c(-c2ccccc2)[nH]c2ccccc12)S(C)(=O)=O`, the growth was 33.9%.
For `COc1ccc(-c2nsc3c2NC(=O)CC3c2ccsc2)cc1` (stereo not given), the growth was 39.6%.
Then `FC(F)(F)c1cccc(Nc2nc(-c3ccccc3)nc3ncccc23)c1`, with 89.9%; and `COC(=O)/C(=C\c1c(C)[nH]c2ccccc12)S(=O)(=O)c1ccccc1`, with 18.6%.
